Measurements published in PubChem BioAssay (NCATS).
Inconclusive results are not listed. Calls of active or inactive are those of the source. Unless noted, the call rests on the fitted dose curve; in most records, active means well fitted curve in the direction sought with a large enough effect; inconclusive means small, poorly fitted or top-dose-only effect, or another doubt; inactive means no such curve, though single readings can be large; an effect the other way counts as inactive or inconclusive.

Tests used:
[1] = biological target: Bile acid receptor (Homo sapiens) (UniProt Q96RI1); assay: qHTS assay for small molecule agonists of farnesoid X receptor signaling (AID 588527; calls by dose curve;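 further: series mostly up to about 77 µM; 0% = vehicle basal and 100% = reference agonist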); details: HEK293T FXR-UAS-bla, beta-lactamase ratio, 16 h; activation: stronger effect = higher value
Bile acid receptor (Homo sapiens), sequence (Q96RI1 whole entry, looked up): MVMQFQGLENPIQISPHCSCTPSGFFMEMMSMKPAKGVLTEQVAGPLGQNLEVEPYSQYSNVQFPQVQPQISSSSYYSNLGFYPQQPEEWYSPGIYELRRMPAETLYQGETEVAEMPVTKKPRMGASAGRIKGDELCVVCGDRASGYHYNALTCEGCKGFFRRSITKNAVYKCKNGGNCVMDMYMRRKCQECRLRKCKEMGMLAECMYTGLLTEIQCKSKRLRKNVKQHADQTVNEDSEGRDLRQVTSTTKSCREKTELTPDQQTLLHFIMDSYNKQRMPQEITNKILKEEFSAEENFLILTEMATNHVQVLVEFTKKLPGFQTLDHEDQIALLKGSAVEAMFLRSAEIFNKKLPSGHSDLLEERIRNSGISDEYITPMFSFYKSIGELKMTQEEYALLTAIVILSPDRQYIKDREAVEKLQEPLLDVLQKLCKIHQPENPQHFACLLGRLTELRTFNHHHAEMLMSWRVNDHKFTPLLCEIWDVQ
How it was run: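 FXR-UAS-bla HEK293T, 10% dialyzed FBS; cpds up to 92 uM titration, 16 h 37 C; CCF4 dye 2 h RT; fluorescence. Normalized to chenodeoxycholic acid 100 uM (100%) and DMSO (0%); Hill fit gives EC50, efficacy.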

[2] = biological target: Peroxisome proliferator-activated receptor delta (Homo sapiens) (UniProt Q03181); assay: qHTS assay for small molecule agonists of peroxisome proliferator-activated receptor delta signaling (AID 588534; calls by dose curve;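 further: 0% = DMSO basal wells and 100% = positive control agonist at 10 µM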)
Peroxisome proliferator-activated receptor delta (Homo sapiens), sequence (Q03181 whole entry, looked up): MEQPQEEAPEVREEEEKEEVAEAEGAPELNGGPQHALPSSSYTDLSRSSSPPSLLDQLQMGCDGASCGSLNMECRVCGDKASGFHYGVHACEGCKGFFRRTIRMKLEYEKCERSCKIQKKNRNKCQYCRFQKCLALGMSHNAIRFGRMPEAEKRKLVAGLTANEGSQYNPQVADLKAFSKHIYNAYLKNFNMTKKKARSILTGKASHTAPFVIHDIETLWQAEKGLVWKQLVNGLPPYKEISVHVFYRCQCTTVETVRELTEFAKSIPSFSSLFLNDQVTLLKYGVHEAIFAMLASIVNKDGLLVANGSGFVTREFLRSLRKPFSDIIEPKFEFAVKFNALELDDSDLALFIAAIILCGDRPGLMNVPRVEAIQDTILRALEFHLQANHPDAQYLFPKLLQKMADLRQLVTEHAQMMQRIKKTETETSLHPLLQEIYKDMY
How it was run: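 Agonist-mode qHTS; reporter cells, 5 hrs 37 C pre-incubation; compound titration, 18 hrs 37 C; CCF4 dye, 2 hrs RT; fluorescence read. EC50/efficacy via Hill fit.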

[3] = qHTS assay for small molecule antagonists of peroxisome proliferator-activated receptor delta signaling (AID 588535); details: HEK293T PPARd-UAS-bla, beta-lactamase FRET ratio, 18 h; 460 nm channel;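 further: cells co-treated with a PPAR-delta agonist as stimulator during compound exposure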
How it was run: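 Fluorescence from CCF4-loaded GeneBLAzer PPAR-delta-UAS-bla HEK293T cells (2 hrs RT loading) quantified reporter inhibition after an 18 hr, 37 C compound exposure across a titration.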

[4] = biological target: Vitamin D3 receptor (Homo sapiens) (UniProt P11473); assay: qHTS assay for small molecule antagonists of vitamin D receptor signaling (AID 588541; calls by dose curve;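 further: receptor activated by calcitriol during compound treatment; series mostly up to about 77 µM; on the % scale 0 is the no-effect control and ±100 the full control effect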)
Vitamin D3 receptor (Homo sapiens), sequence (P11473 whole entry, looked up): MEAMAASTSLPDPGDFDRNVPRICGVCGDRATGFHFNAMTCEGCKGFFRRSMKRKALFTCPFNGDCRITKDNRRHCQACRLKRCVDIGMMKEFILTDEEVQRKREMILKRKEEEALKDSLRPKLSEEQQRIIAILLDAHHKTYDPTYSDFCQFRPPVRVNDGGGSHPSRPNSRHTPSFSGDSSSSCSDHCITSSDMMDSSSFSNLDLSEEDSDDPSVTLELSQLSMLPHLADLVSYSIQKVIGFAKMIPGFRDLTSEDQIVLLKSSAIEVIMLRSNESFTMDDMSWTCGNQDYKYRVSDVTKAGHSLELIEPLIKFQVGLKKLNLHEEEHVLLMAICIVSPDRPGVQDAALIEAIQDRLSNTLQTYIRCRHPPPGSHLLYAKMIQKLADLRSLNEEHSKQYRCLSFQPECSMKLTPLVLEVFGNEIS
How it was run: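 VDR-UAS-bla HEK293T cells in 2% charcoal-stripped FBS were stimulated with 1-alpha,25-dihydroxyvitamin D3 (3 nM final) plus compound for 16 h at 37 C. The beta-lactamase CCF4 readout was normalized to 50 nM agonist and DMSO, and Hill fits gave IC50.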

[5] = biological target: Vitamin D3 receptor (Homo sapiens) (UniProt P11473); assay: qHTS assay for small molecule agonists of vitamin D receptor signaling (AID 588543; calls by dose curve;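 further: 0% = DMSO basal and 100% = reference agonist control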)
How it was run: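 β-lactamase reporter, VDR-UAS-bla HEK293T, agonist mode. Cells plated 5 h at 37 °C, compound titration 16 h at 37 °C, CCF4 dye 2 h RT, ratio 460/530 nm. Hill fit → EC50, efficacy vs 50 nM 1α,25-(OH)2D3.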

[6] = qHTS assay for small molecule agonists of retinoid X receptor alpha signaling (AID 588544; calls by dose curve;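 on activation: 0% = DMSO basal wells and 100% = reference agonist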); details: HEK293T RXRa-UAS-bla, beta-lactamase reporter, 18 h; 530 nm emission
[7] = biological target: Retinoic acid receptor RXR-alpha (Homo sapiens) (UniProt P19793); assay: as above
Retinoic acid receptor RXR-alpha (Homo sapiens), sequence (P19793 whole entry, looked up): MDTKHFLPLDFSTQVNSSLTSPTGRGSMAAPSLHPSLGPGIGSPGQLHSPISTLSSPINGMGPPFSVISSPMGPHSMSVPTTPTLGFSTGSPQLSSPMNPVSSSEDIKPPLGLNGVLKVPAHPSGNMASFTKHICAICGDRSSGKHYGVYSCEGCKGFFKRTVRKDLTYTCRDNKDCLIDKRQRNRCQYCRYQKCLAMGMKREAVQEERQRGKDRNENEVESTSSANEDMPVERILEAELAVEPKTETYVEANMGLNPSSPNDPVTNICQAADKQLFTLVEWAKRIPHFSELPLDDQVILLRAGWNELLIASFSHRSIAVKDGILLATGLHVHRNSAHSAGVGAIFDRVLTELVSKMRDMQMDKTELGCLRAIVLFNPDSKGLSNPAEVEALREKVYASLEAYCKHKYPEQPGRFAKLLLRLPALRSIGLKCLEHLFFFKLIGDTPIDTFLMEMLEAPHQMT

[8] = biological target: Thyroid hormone receptor beta (Homo sapiens) (UniProt P10828); assay: qHTS assay for small molecule agonists of thyroid hormone receptor beta signaling (AID 588545; calls by dose curve)
Thyroid hormone receptor beta (Homo sapiens), sequence (P10828 whole entry, looked up): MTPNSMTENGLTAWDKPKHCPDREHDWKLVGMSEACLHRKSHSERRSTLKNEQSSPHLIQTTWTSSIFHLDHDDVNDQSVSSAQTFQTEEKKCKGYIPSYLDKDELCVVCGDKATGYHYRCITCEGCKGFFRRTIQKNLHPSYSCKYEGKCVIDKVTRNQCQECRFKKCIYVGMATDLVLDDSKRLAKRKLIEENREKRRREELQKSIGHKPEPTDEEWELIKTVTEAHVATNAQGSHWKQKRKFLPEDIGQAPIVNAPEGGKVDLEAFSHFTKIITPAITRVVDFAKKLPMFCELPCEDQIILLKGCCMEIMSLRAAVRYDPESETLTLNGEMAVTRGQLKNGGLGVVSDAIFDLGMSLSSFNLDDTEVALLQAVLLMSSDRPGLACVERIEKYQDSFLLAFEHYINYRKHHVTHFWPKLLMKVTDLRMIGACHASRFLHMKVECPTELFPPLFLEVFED
How it was run: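 HEK 293 TR-UAS-bla; agonist mode; 18 hrs, 37 C; CCF4, ex 405/em 460 and 530 nm; norm. T3 10 nM = 100%, DMSO = 0%; Hill fit → EC50, efficacy.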

[9] = qHTS assay for small molecule antagonists of retinoid X receptor alpha signaling (AID 588546; active means well fitted inhibition curve with a large enough effect in the signal ratio, with a control signal flat, not every such curve was filed as active; the % refers to the signal ratio;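 further: cells stimulated with 9-cis-retinoic acid as agonist; on the % scale 0 is the no-effect control and ±100 the full control effect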); details: HEK293T RXRa-UAS-bla, beta-lactamase ratio, antagonist mode; measured here: W530 green channel, cytotoxicity proxy
How it was run: (§1)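 Beta-lactamase reporter inhibition, read as CCF4 fluorescence ratio (ex 405, em 460/530 nm) after 2 h at RT. HEK293T UAS-bla cells, 2500/well, were stimulated with 9-cis-RA at 500 or 100 nM final alongside test compound for 18 h at 37 C.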

[10] = biological target: Retinoic acid receptor RXR-alpha (Homo sapiens) (UniProt P19793); assay: as above; details: HEK293T RXRa-UAS-bla, beta-lactamase ratio, antagonist mode
How it was run: as §1

[11] = biological target: Thyroid hormone receptor beta (Homo sapiens) (UniProt P10828); assay: qHTS assay for small molecule antagonists of thyroid hormone receptor beta signaling (AID 588547; active means well fitted inhibition curve with a large enough effect in the signal ratio, with a control signal flat, not every such curve was filed as active; the % refers to the signal ratio;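 further: cells stimulated with 0.4 nM T3 agonist during compound exposure; series mostly up to about 77 µM; on the % scale 0 is the no-effect control and ±100 the full control effect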); details: TR-UAS-bla HEK293, beta-lactamase ratio, antagonist mode, 18 h
How it was run: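 TR-UAS-bla GripTite HEK293 cells in 2% charcoal/dextran FBS medium; compounds 0.59 nM to 92 uM with T3 at 0.4nM final, 18 h at 37 C. Beta-lactamase read by CCF4 fluorescence (460/530 nm); Hill fits gave IC50 and efficacy.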

[12] = qHTS assay for small molecule activators of the p53 signaling pathway (AID 651743; active means well fitted activation curve with a large enough effect in the signal ratio, not every such curve was filed as active; the % refers to the signal ratio; further: series mostly up to about 92 µM; % of control where 0% means no effect); details: HCT-116 p53RE-bla, beta-lactamase FRET ratio, 16 h; activation: stronger effect = higher value
How it was run: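 Following 16 hours of compound exposure at 37 C, HCT-116 cells bearing the p53RE-bla reporter were loaded with LiveBLAzer B/G FRET substrate for 2 hours at room temperature and fluorescence intensity was recorded.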

[13] = qHTS assay for environmental chemicals that activate the Aryl hydrocarbon Receptor (AhR) signaling pathway (AID 651777); details: 1A2-DRE human hepatoma cells, luciferase, 24 h; activation: stronger effect = higher value; further: nearly all actives have a fitted effect of over 15% in size; further: potency means the concentration at half of the fitted maximal effect; on activation: % of control where 0% means no effect
How it was run: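 Luminescence (One-Glo, 30 min, room temperature) reports AhR-driven luciferase in stably transfected human hepatoma cells bearing DRE and CYP1A2 promoter. Cells (1,200/well) were treated with compound for 24 hr at 37 C in qHTS format.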

[14] = biological target: Peroxisome proliferator-activated receptor alpha (Homo sapiens) (UniProt Q07869); assay: qHTS assay for small molecule agonists of the peroxisome proliferator-activated receptor alpha (PPARalpha) signaling pathway (AID 651778); details: PathHunter PPARalpha complementation, chemiluminescence, 6 h; max response: stronger effect = higher value; further: % of control where 0% means no effect
Peroxisome proliferator-activated receptor alpha (Homo sapiens), sequence (Q07869 whole entry, looked up, the tested form may be a part): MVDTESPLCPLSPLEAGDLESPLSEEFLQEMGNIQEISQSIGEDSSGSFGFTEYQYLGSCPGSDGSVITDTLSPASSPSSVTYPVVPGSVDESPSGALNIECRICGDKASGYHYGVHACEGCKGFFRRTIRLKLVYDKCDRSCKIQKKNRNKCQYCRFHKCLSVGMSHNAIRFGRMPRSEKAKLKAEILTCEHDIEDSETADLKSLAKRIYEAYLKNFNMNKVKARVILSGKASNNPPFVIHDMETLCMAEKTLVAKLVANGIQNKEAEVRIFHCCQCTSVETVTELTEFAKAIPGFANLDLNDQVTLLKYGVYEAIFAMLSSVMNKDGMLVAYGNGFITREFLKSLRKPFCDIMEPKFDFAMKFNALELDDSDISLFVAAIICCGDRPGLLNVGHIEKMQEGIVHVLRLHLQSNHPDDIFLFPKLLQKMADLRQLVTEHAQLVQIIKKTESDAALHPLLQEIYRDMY
How it was run: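 Enzyme-fragment complementation assay in which ligand-bound PPARalpha translocates and forms an active enzyme that generates chemiluminescence. Cells were plated overnight, exposed to compound for 6 hr at 37 C, and then given detection reagent for 60 min at room temperature.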

[15] = qHTS assay for small molecule agonists of the antioxidant response element (ARE) signaling pathway measured by Nrf2-dependant transcriptional activity (AID 720636; active means well fitted curve in the direction sought with a large enough effect in the repeat runs; an effect the other way counts as inactive or inconclusive; further: % of control where 0% means no effect)
How it was run: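 Nrf2-dependent transcription read as ONE-Glo luciferase signal from ARE-luc HepG2 reporter cells after 16 hr compound treatment at 37 C, 5% CO2, in assay medium with 1% dialyzed FBS.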

[16] = qHTS assay for small molecule agonists of the antioxidant response element (ARE) signaling pathway measured by Nrf2-dependant transcriptional activity - cell viability counter screen (AID 720653; active means well fitted curve in the direction sought with a large enough effect in the repeat runs; an effect the other way counts as inactive or inconclusive; further: on the % scale 0 is the no-effect control and ±100 the full control effect); details: ARE-bla HepG2 viability, CellTiter-Glo ATP luminescence, 16 h; max response: stronger effect = lower value
How it was run: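 ARE-bla HepG2 cells treated with compounds for 16 h at 37C; this counter screen measures viability as intracellular ATP by CellTiter-Glo luminescence after 30 min at room temperature.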

[17] = qHTS assay for cell viability of HEK293 cells (AID 743288); details: ATP luminescence (CellTiter-Glo), 18 h; max response: stronger effect = lower value; further: on the % scale 0 is the no-effect control and ±100 the full control effect; nearly all actives have a fitted effect of over 50% in size
How it was run: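 ATP luminescence (CellTiter-Glo) reports metabolically competent cell number after parental HEK293 cells, 2,000/well, were treated with DMSO-dissolved compounds for 18 h at 37 C; reagent incubation 30 min, room temperature.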

[18] = qHTS assay for cell viability of the p53RE-bla HCT-116 cell line (AID 743292); further: on the % scale 0 is the no-effect control and ±100 the full control effect; nearly all actives have a fitted effect of over 55% in size
How it was run: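 ATP-based luminescent viability (CellTiter-Glo, 30 min RT) after 16 h compound treatment at 37 C of p53RE-bla HCT-116 cells, seeded at 4,000 cells/well and rested 5 h before dosing.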

[19] = biological target: Nuclear receptor subfamily 1 group I member 2 (Rattus norvegicus) (UniProt Q9R1A7); assay: qHTS assay for small molecule activators of the rat pregnane X receptor (rPXR) signaling pathway (AID 651751; call rule not given here; further: 0% is about no effect); details: rPXR reporter cells, luciferase (One-Glo), 24 h
Nuclear receptor subfamily 1 group I member 2 (Rattus norvegicus), sequence (Q9R1A7 whole entry, looked up): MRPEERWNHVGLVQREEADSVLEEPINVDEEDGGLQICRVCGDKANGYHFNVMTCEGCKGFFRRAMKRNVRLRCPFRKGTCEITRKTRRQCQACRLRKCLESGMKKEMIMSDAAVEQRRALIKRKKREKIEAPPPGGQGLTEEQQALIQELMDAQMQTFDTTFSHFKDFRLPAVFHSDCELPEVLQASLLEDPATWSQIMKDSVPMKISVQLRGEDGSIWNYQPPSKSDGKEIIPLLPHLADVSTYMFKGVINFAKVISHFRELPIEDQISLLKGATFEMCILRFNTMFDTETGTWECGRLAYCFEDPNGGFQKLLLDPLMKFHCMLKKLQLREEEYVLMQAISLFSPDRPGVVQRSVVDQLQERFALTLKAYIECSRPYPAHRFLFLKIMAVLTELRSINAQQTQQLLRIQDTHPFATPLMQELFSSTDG

[20] = biological target: Glucocorticoid receptor (Homo sapiens) (UniProt P04150); assay: qHTS assay for small molecule antagonists of glucocorticoid receptor signaling (AID 588533; active means well fitted inhibition curve with a large enough effect in the signal ratio, with a control signal flat, not every such curve was filed as active; the % refers to the signal ratio; further: on the % scale 0 is the no-effect control and ±100 the full control effect)
Glucocorticoid receptor (Homo sapiens), sequence (P04150 whole entry, looked up): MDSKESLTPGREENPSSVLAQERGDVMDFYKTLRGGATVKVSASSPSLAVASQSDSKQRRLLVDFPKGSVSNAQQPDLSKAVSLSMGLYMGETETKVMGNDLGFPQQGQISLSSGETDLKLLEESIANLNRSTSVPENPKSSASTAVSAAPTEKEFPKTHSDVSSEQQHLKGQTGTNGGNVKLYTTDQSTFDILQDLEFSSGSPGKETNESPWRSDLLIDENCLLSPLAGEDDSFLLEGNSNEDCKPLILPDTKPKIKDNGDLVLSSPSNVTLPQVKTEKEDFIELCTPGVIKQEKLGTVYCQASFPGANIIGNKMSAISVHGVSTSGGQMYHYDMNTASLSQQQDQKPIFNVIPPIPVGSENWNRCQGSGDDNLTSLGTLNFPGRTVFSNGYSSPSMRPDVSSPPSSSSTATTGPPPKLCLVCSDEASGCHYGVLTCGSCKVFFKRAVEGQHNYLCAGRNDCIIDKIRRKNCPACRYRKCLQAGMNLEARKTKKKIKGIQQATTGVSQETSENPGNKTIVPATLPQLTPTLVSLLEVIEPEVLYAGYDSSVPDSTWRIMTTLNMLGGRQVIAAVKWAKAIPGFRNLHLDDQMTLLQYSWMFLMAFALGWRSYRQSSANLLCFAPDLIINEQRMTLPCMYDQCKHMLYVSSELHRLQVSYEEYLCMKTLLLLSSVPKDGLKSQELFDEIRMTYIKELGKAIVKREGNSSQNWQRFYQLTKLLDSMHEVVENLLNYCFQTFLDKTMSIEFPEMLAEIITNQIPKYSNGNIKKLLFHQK
How it was run: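 Antagonist-mode qHTS: compound titrations added to GRE-bla HeLa cells, then dexamethasone 2 nM final; 18 h, 37 C. CCF4 FRET fluorescence normalized to dexamethasone and DMSO; IC50 from Hill fit.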

Structure (SMILES): CCOP(=O)(OCC)OP(=O)(OCC)OCC
- activation [1]: 2.91% (inactive)
- outcome [2]: inactive
- max response [3]: 14.8%
- Potency [4]: inactive
- outcome [5]: inactive
- max response [6]: -12.7%
- Potency [7]: inactive
- Potency [8]: inactive
- max response [9]: -3.28%
- max response [10]: -9.63% (inactive)
- activity change % (negative = inhibition) [11]: 15.3% (inactive)
- activation [12]: -6.2% (inactive)
- activation [13]: -0.108% (inactive)
- max response [14]: -1.23% (inactive)
- Potency [15]: inactive
- max response [16]: 5.73% (inactive)
- max response [17]: -8.91% (inactive)
- Potency [18]: inactive
- max response [19]: 8.32% (inactive)

Structure (SMILES): CCCOc1nn(C(=O)NS(=O)(=O)c2ccccc2C(=O)OC)c(=O)n1C
- Potency [20]: inactive
- outcome [2]: inactive
- max response [3]: 41%
- Potency [4]: inactive
- outcome [5]: inactive
- Potency [8]: inactive
- max response [9]: -18%
- max response [10]: -2.92% (inactive)
- activity change % (negative = inhibition) [11]: 10.6% (inactive)
- activation [12]: 0.234% (inactive)
- activation [13]: 0.148% (inactive)
- max response [14]: 0.0457% (inactive)
- Potency [15]: inactive
- max response [16]: -11.6% (inactive)
- max response [17]: -4.57% (inactive)
- Potency [18]: inactive
- max response [19]: 4.67% (inactive)

Structure (SMILES): CC1(C)CON(Cc2ccccc2Cl)C1=O
- outcome [2]: inactive
- max response [3]: 23.3%
- max response [6]: 5.44%
- Potency [7]: inactive
- Potency [8]: inactive
- max response [9]: -9.42%
- max response [10]: -4.63% (inactive)
- activation [12]: -1.76% (inactive)
- activation [13]: 5.31% (inactive)
- max response [14]: 0.0347% (inactive)
- max response [16]: -9.67% (inactive)
- max response [17]: -8.49% (inactive)
- Potency [18]: inactive
- max response [19]: 13.2% (inactive)

Structure (SMILES): CON(C)C(=O)Nc1ccc(Cl)c(Cl)c1
- Potency [20]: inactive
- outcome [2]: inactive
- Potency [4]: inactive
- max response [6]: -3.25%
- Potency [7]: inactive
- Potency [8]: inactive
- max response [9]: -15.9%
- max response [10]: -0.419% (inactive)
- activation [12]: 0.565% (inactive)
- Potency [13]: 35.5 µM (active)
- max response [14]: -1.01% (inactive)
- max response [16]: -26.6% (inactive)
- max response [17]: -2.77% (inactive)
- Potency [18]: inactive

Structure (SMILES): COc1ccc(/C(=C/C(=O)N2CCOCC2)c2ccc(Cl)cc2)cc1OC
- activation [1]: -0.563% (inactive)
- Potency [20]: inactive
- Potency [4]: inactive
- outcome [5]: inactive
- max response [6]: 28.2%
- Potency [7]: inactive
- Potency [8]: inactive
- max response [9]: 24.3%
- max response [10]: -50.8% (inactive)
- activation [12]: -3.46% (inactive)
- activation [13]: -0.517% (inactive)
- max response [14]: 0.316% (inactive)
- Potency [15]: inactive
- max response [16]: -2.69% (inactive)
- max response [17]: -14.1% (inactive)
- Potency [18]: inactive
- max response [19]: 8.84% (inactive)

Structure (SMILES): COC(=O)N(C(=O)N1COC2(C(=O)OC)Cc3cc(Cl)ccc3C2=N1)c1ccc(OC(F)(F)F)cc1 (stereo not given)
- max response [3]: 21%
- Potency [4]: inactive
- activation [12]: -1.52% (inactive)
- activation [13]: 2.68% (inactive)
- max response [14]: -1.75% (inactive)
- Potency [15]: inactive
- max response [16]: -4.11% (inactive)
- max response [17]: -21.9% (inactive)
- Potency [18]: inactive
